# From PubChem BioAssay (NCI)
# Compounds without any hit were thinned out: in the full panel of roughly 83,000, 20% have a hit.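 Growth was measured after 48 h exposure to one concentration of compound in 96-well plates. Values under 10 count as active.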 A number with no mark means an inactive call. The source made the active and inactive calls.
# Legend:
# Experiment in all cases: NCI-60 one-dose screen, 48 h (100 = growth as untreated, 0 = no growth, -100 = all killed)
# Conditions in all cases: 10 µM
# SR leukemia = system: SR leukemia
# RPMI-8226 leukemia = system: RPMI-8226 leukemia
# OVCAR-8 ovarian = system: OVCAR-8 ovarian
# OVCAR-5 ovarian = system: OVCAR-5 ovarian
# OVCAR-4 ovarian = system: OVCAR-4 ovarian
# SK-OV-3 ovarian = system: SK-OV-3 ovarian
# IGROV1 ovarian = system: IGROV1 ovarian
# OVCAR-3 ovarian = system: OVCAR-3 ovarian
# HS 578T breast = system: HS 578T breast
# T-47D breast = system: T-47D breast
# BT-549 breast = system: BT-549 breast
# MDA-MB-435 melanoma = system: MDA-MB-435 melanoma
# SW-620 colon = system: SW-620 colon
# MCF7 breast = system: MCF7 breast
# HCT-116 colon = system: HCT-116 colon
# HCC-2998 colon = system: HCC-2998 colon
# KM12 colon = system: KM12 colon
# NCI/ADR-RES ovarian = system: NCI/ADR-RES ovarian
Structure (SMILES),growth (SR leukemia),growth (RPMI-8226 leukemia),growth (OVCAR-8 ovarian),growth (OVCAR-5 ovarian),growth (OVCAR-4 ovarian),growth (SK-OV-3 ovarian),growth (IGROV1 ovarian),growth (OVCAR-3 ovarian),growth (HS 578T breast),growth (T-47D breast),growth (BT-549 breast),growth (MDA-MB-435 melanoma),growth (SW-620 colon),growth (MCF7 breast),growth (HCT-116 colon),growth (HCC-2998 colon),growth (KM12 colon),growth (NCI/ADR-RES ovarian) [%]
COc1ccc(S(=O)(=O)Nc2ccc(OCc3nnc(-c4ccc(Cl)cc4)o3)c(F)c2)cc1,18.4%,31.6%,60.4%,98.5%,45.5%,78.8%,79.4%,71.8%,86.3%,9.53% (active),55%,64%,84.5%,42.8%,54.6%,74.2%,56.3%,–
COC(=O)[C@]12CC[C@@H](C)[C@H](C)[C@@H]1C1=CC[C@@H]3[C@@]4(C)C/C(=N\O)[C@H](O)[C@@]5(C)COC(=C45)C[C@@]3(C)[C@]1(C)CC2,-39.2% (active),-41% (active),-78.3% (active),-75.4% (active),-79.1% (active),-91.9% (active),-58.4% (active),-98.1% (active),-33.6% (active),-84.6% (active),-79.8% (active),-84% (active),-64.5% (active),-71.1% (active),-84.8% (active),-89.4% (active),-80.9% (active),–
O=C(N/N=C/c1ccccc1O)c1ccccc1,16.9%,-30.3% (active),21.7%,47%,21.4%,40.3%,22.1%,10.9%,82.9%,25.5%,–,56.7%,42.2%,3.31% (active),14.9%,–,35.4%,13.4
O=C(Nc1cccc(C(F)(F)F)c1)C(Cl)Cl,94.3%,98.5%,98.7%,105%,110%,103%,92.5%,107%,107%,87.9%,102%,103%,104%,90.2%,98.1%,105%,94.8%,–
O=S(=O)(NC1c2ccccc2Oc2ccccc21)c1ccccc1,58.3%,94.1%,88.8%,101%,88.6%,99.6%,97.3%,97.6%,–,82.3%,91.6%,107%,97%,91.5%,84.9%,103%,104%,90.9
CCCc1ccnc(NS(=O)(=O)c2ccc(N)cc2)n1,72.2%,41.4%,75.2%,117%,54.7%,95.9%,96.4%,73.5%,82%,64%,–,77.9%,99.5%,49.2%,66.1%,86.9%,74.9%,–
COc1ccc(C2C=C(c3ccc(Cl)c(Cl)c3)N=C3SC(C)=CN32)cc1 (stereo not given),9.84% (active),18%,94%,102%,91.3%,109%,86.8%,95.5%,105%,68.3%,89.9%,90.6%,91.4%,47.1%,14.4%,108%,81.6%,–
N#C/C(=C/c1cc([N+](=O)[O-])ccc1Cl)C(N)=O,8.43% (active),68.7%,82.5%,107%,94.2%,95.5%,69.9%,104%,113%,90.4%,96.8%,71.5%,46.6%,57.3%,10% (active),106%,91.5%,–
O=C(Nc1ccc(OS(=O)(=O)Cc2ccccc2)cc1)C12CC3CC(CC(C3)C1)C2,30.3%,35%,91.4%,104%,78.7%,87.3%,97.8%,80.2%,98.7%,51.3%,71.2%,97.9%,25.3%,80.7%,63.9%,49.1%,42.4%,–
NC(=O)c1ccc(Br)o1,97.4%,112%,108%,105%,107%,104%,107%,107%,109%,92.9%,103%,112%,113%,95.5%,108%,91.1%,102%,–
O=NN(CC(=O)N/N=C/C=C\c1ccccc1)CC(=O)N/N=C/C=C/c1ccccc1,85.7%,95.2%,51%,94.6%,97.2%,102%,84%,103%,80.5%,89%,123%,103%,104%,69.6%,96.2%,119%,109%,–
FC(F)(F)c1ccc(-c2ncc(-c3ccc(C(F)(F)F)cc3)c(NCc3cc(C(F)(F)F)cc(C(F)(F)F)c3)n2)cc1,83.7%,53%,44.5%,79.4%,81.3%,82.4%,65.6%,31.9%,71.9%,28.1%,79.4%,68.3%,59.7%,54.9%,24.4%,77.2%,44.7%,–
COc1cccc2c1O/C(=C\c1ncc([N+](=O)[O-])n1C)C2=O,6.35% (active),-8.69% (active),-23.3% (active),-9.04% (active),7.16% (active),-16.6% (active),-17.7% (active),-3.72% (active),-24.3% (active),97.5%,-63.6% (active),-62.5% (active),-20% (active),3.84% (active),-53.2% (active),–,-50.6% (active),–
Cc1ccc([P+](Cc2ccccc2)(c2ccccc2)c2ccccc2)cc1,-11.9% (active),-32.1% (active),3.59% (active),31.7%,3.46% (active),21.3%,0.953% (active),19.2%,44.8%,-3.45% (active),–,2.32% (active),24.4%,9.62% (active),4.1% (active),–,8.34% (active),–
COc1ccc(N2CCN(c3nc(-c4ccccc4)c(C#N)c(=O)[nH]3)CC2)cc1,89.7%,91.3%,102%,105%,102%,96.6%,101%,103%,112%,85.7%,–,111%,113%,93.9%,89.9%,–,96.8%,98.9
COc1cccc(C(=O)NNc2nc(N3CCN(C4CCCCC4)CC3)nc(N3CCN(C(c4ccccc4)c4ccccc4)CC3)n2)c1,-16.1% (active),-11.5% (active),30.1%,94.3%,24.2%,52.2%,37.6%,32.2%,74.2%,29%,55.5%,35%,39%,11.2%,19%,42%,23.6%,–
COc1cc(/C=C/C(=O)c2cc(-c3ccc(F)cc3)ccc2O)cc(OC)c1OC,49.9%,7.24% (active),66.7%,97.5%,68.3%,89.5%,84.1%,82.4%,86%,42.1%,88%,70.7%,80.9%,68.6%,60%,93.1%,86%,–
NC1CCC(Nc2nc(NCc3ccc(-c4ccccc4O)nc3)c3ncn(C4CCCC4)c3n2)CC1 (stereo not given),-41.3% (active),-28% (active),7.26% (active),19.3%,6.5% (active),8.5% (active),8.35% (active),–,8.94% (active),-34.2% (active),-28% (active),-81.5% (active),0.393% (active),-62.4% (active),-55.8% (active),-73.3% (active),-16.2% (active),10.3
